From PubChem BioAssay AID1347416 (National Center for Advancing Translational Sciences (NCATS), 2020)
Among all 4,100 compounds or so, about 1,600 (39%) were called active. Another 25% or so got no clear call; they are omitted. The list shows a part of the results. A number with no mark means an inactive call. Calls come from the whole dose curve; as a rule, active = well fitted inhibition curve with a large enough effect; inconclusive = small, poorly fitted or top-dose-only effect; inactive = no such curve, though single readings can be large or run the other way.
% is set by controls: 0 for no effect and ±100 for the full control effect; potency is the fitted concentration of half-maximal effect.

Test: qHTS Validation assay for Inhibitors of Plasmodium falciparum Dd2 growth in vitro; note: nearly all actives have a fitted effect of over 70% in size
Conditions: P. falciparum Dd2 in RBCs, SYBR Green growth, 72 h; series mostly up to 28.7 µM; activity change, negative = inhibition: at the top concentration
Procedure, shortened: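 P. falciparum Dd2-infected red blood cells (2.5% hematocrit, 0.3% parasitemia) grown 72 h at 37 °C under 5% O2 with compounds in a titration, 29 uM to 0.5 nM final. Growth read as SYBR Green-1 fluorescence after ~16 h lysis; artesunate 300 nM as positive control.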
For `CN(Cc1ccccc1)Cc1ccccc1OCC(O)CN1CCCCC1` (stereo unspecified), the Potency was 1.5 µM (active). For `O=C(NN1C(=O)C2C(C1=O)C1C=CC2C12CC2)c1cccnc1` (stereo unspecified), the “activity change, negative = inhibition” value was 36.4%. In the case of `O=C1C=C(c2cccc(CO)c2)C[C@@H](c2ccc(Cl)cc2)C1`, the Potency is reported as 3.76 µM (active). For `CCCNC(=O)N1CC[C@@H]2[C@H]1C(=O)N(c1cccc(F)c1)C(=O)N2Cc1cccs1`, the “activity change, negative = inhibition” value was -10.5% [at 43.1 µM]. With `CC(C)OCCCNc1sc(S(=O)(=O)c2ccccc2)nc1S(=O)(=O)c1ccc(Cl)cc1` the Potency was 0.266 µM (active). With `CN1C(=O)C2(c3ccccc31)N(C)CC(c1ccccc1)C21SC(=S)N(Cc2ccco2)C1=O` (stereo unspecified) the Potency was 13.3 µM (active). With `CC1(c2ccccc2)N(Cc2ccccc2F)C(=O)OC12CCN(Cc1cccc(O)c1)CC2` (stereo unspecified) the Potency was 6.68 µM (active). In the case of `CCOCCCn1c(=N)c(C(=O)NCc2cccnc2)cc2c(=O)n3ccccc3nc21`, the “activity change, negative = inhibition” value is reported as 35.7%. In the case of `Cc1noc(C)c1S(=O)(=O)N1CCc2nc3cc(-c4ccccc4)[nH]n3c(=O)c2C1`, the “activity change, negative = inhibition” value is reported as 4.23%. With `CC(=O)Oc1c(-c2ccc(NC(=O)CC(C)C)cc2)c(-c2ccc(F)cc2)nn1-c1ccc(F)cc1` the Potency was 13.3 µM (active). For `Cc1ccc(-n2cc(-c3ccccc3)nc2S(=O)(=O)CC(=O)Nc2ccc(F)cc2)cc1`, the “activity change, negative = inhibition” value was -20.6%. In the case of `O=C(Nc1ccccc1)N1CCC(N2CC(OCC3CC3)C23CCOCC3)CC1` (stereo unspecified), the “activity change, negative = inhibition” value is reported as -22.8%. For `COc1ccc(CN2C(=O)C(NC(=O)c3ccccc3C)(C(F)(F)F)N=C2c2ccccc2)cc1` (stereo unspecified), the “activity change, negative = inhibition” value was 14.3%. In the case of `OC(c1ccc(Cl)cc1)C(CN1CCOCC1)c1ccccc1` (stereo unspecified), the Potency is reported as 2.99 µM (active). With `CN(C)c1ccc(CN2CCC3(CC2)COc2ccccc2C(=O)N3)cc1` the Potency was 2.66 µM (active). For `COc1ccc(N2C(N)=NC(N)=NC2(C)C)cc1`, the “activity change, negative = inhibition” value was 10.9%. For `CCCOc1ccc(Oc2nc(-c3ccncc3)nc3ccccc23)cc1`, the Potency was 4.22 µM (active). With `Cc1ccc(-c2[nH]n3c(=O)c4c(nc3c2C)CCCC4)cc1` the Potency was 2.99 µM (active). In the case of `CCc1ccc(Oc2c(C(F)(F)F)oc3c(CN4CCCC(C)C4)c(O)ccc3c2=O)cc1` (stereo unspecified), the Potency is reported as 1.33 µM (active). For `CC1CCN(C(=O)CSc2nc(-c3ccc(C(C)C)cc3)no2)CC1`, the Potency was 1.19 µM (active). For `CCc1cccc(OC2CN(C(=O)C3CCCN(CC(N)=O)C3)C2)c1` (stereo unspecified), the “activity change, negative = inhibition” value was 47.6%. For `CC(C)c1ccc(OCc2ccc(C(=O)O)o2)cc1`, the “activity change, negative = inhibition” value was -2.28%. In the case of `COCCN1CCCCCC(O)c2cc(C(=O)NCCc3ccccc3)ccc21` (stereo unspecified), the “activity change, negative = inhibition” value is reported as -13.9%. In the case of `COc1ccc2[nH]c(C)c(CCN(Cc3cccs3)C(=S)Nc3ccc(F)cc3)c2c1`, the Potency is reported as 4.22 µM (active). For `Oc1ccc(-c2nc(C3CC3)nc3c2CCN(CC2CCCCC2)CC3)cc1`, the Potency was 4.73 µM (active). For `CNC(=O)c1cc(-c2ccc([S+](C)(=O)[O-])cc2)cc2c1OCCN2Cc1cccnc1`, the “activity change, negative = inhibition” value was -24.3% [at 43.1 µM]. In the case of `CC(C)NC(=O)N1CCN(S(=O)(=O)c2ccccc2)[C@@H](C(=O)N[C@H](Cc2c[nH]c3ccccc23)C(N)=O)C1`, the “activity change, negative = inhibition” value is reported as 15.9%. With `Cc1ccc(CSCc2ccc(C(=O)NC3CC3)o2)cc1` the Potency was 2.66 µM (active). For `NC(Cc1ccccc1)C(=O)N1CCC2(CC1)CN(C(=O)c1ccc(Cl)cc1)CCO2` (stereo unspecified), the Potency was 0.842 µM (active). For `CCCCNC(=O)c1cccc2c1CCN2S(=O)(=O)c1cccc(C)c1`, the “activity change, negative = inhibition” value was -16.4%. In the case of `Cc1cccc(-c2ccc3c(c2)C(=O)N2C[C@H](O)C[C@H]2C(=O)N3)c1C`, the “activity change, negative = inhibition” value is reported as 43.2% [at 43.1 µM]. In the case of `Cc1cn2nc(C(=O)NCc3ccccn3)cc2c(=O)[nH]1`, the “activity change, negative = inhibition” value is reported as 6.06%. With `CCOc1ccc(-c2cn3c(n2)sc2cc(C(=O)NCCCc4ccccc4)ccc23)cc1` the “activity change, negative = inhibition” value was -30.3%. In the case of `Cc1c(CN2CC(Oc3ccccc3C(=O)NCc3ccccc3)C2)cnn1C`, the Potency is reported as 4.22 µM (active). For `COc1ccc(-c2nnc([C@H]3CCN(c4ncccn4)C3)o2)cc1`, the “activity change, negative = inhibition” value was 7.2% [at 43.1 µM]. In the case of `CCOc1ccccc1NC(=O)Cn1c(-c2ccc(Cl)cc2)noc1=O`, the Potency is reported as 5.96 µM (active). With `Cc1ccc(C(=O)Nc2cccc(NC(=O)c3ccc(C)c([N+](=O)[O-])c3)n2)cc1[N+](=O)[O-]` the Potency was 15 µM (active). In the case of `Fc1ccc(-c2ccc3ncc(Nc4ccnc(N5CCOCC5)c4)n3n2)cc1`, the Potency is reported as 1.72 µM (active). With `COc1ccc(S(=O)(=O)N2CCN(C(=S)NC3CCCCC3)CC2)cc1` the Potency was 6.68 µM (active). For `CC1=C(C(=O)Nc2ccc(C)cc2C)C(c2ccc([N+](=O)[O-])cc2)n2ncc(C(=O)Nc3ccc(F)cc3)c2N1` (stereo unspecified), the Potency was 2.99 µM (active). For `CCN(CC)c1ccc(C(=O)N2CCCC(n3cc(-c4noc(C)n4)nn3)C2)cc1` (stereo unspecified), the “activity change, negative = inhibition” value was -5.7%. With `O=C(Nc1ccccc1)[C@H]1O[C@H](CCN2CCN(c3ccc(F)cc3)CC2)CC[C@@H]1O` the Potency was 10.9 µM (active). For `CCCCN(C(=O)c1cccc(S(=O)(=O)N(C)c2ccc(C)cc2)c1)c1c(N)n(CCCC)c(=O)[nH]c1=O`, the Potency was 5.31 µM (active). In the case of `C1CCC(COCCc2noc(C3CNC3)n2)C1`, the “activity change, negative = inhibition” value is reported as -91.5%. With `Cc1ccc(C(=O)N2CCC3(CC2)N(c2ccccc2)C(=O)CS3(=O)=O)c(C)c1` the “activity change, negative = inhibition” value was 18.7%. In the case of `Cc1noc(C2CC3(CCN(C(=O)c4cccn4C)CC3)CN2C)n1` (stereo unspecified), the “activity change, negative = inhibition” value is reported as 4.95%.
